MCF10A rerep: A quantitative high throughput screen for small molecules that induce DNA re-replication in MCF 10a normal breast cells | 350,000 compounds, 2.9% hits | Potency, µM (highest dose often 46.1 µM), most hits filed as activators | MCF 10A DNA re-replication, Hoechst nuclear intensity, 48 h; also: nearly all actives have a fitted effect of over 50% in size
RORg inh: qHTS for inhibitors of ROR gamma transcriptional activity | AID 2551, 2010 | Potency, µM (doses to about 53.6 µM), most hits filed as inhibitors | Nuclear receptor ROR-gamma (Mus musculus), P51450 | Drosophila S2 Gal4-RORgamma UAS-luciferase reporter, 20 h | 310,000 compounds, 5.4% hits; also: nearly all actives have a fitted effect of over 60% in size
Target sequence (P51450 whole entry, looked up, the tested form may be a part): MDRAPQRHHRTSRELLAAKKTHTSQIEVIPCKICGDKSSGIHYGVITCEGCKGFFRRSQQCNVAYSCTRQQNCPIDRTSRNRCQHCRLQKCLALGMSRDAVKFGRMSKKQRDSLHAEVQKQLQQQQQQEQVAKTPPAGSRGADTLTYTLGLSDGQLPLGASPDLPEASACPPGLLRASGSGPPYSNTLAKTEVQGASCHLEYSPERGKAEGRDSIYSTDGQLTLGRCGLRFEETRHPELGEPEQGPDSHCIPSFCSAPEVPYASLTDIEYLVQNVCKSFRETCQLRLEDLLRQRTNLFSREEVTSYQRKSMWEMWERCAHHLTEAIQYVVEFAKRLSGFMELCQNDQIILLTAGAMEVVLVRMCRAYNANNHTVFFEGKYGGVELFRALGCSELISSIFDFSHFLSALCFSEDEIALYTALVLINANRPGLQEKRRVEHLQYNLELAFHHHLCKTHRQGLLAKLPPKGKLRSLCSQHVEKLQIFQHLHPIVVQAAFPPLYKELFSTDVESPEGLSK
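Drosophila S2 cells stably expressing Gal4-DBD/mouse RORγ fusion under metallothionein promoter plus UAS-luciferase; compound 1 h, then 700 uM CuSO4 induction for 20 h at ambient temperature; inhibition read as reduced luminescence.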
SW480 rerep: A quantitative high throughput screen for small molecules that induce DNA re-replication in SW480 colon adenocarcinoma cells; SW480 DNA re-replication, Hoechst DNA content imaging, 48 h; Potency, µM (highest dose often 46.1 µM), usual class: activators; 340,000 compounds, 1.8% hits; AID 624297, 2012; also: nearly all actives have a fitted effect of over 55% in size
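Quantitative HTS format with DMSO vehicle controls; 48 hr drug incubation at 37 C, then 40 min Hoechst staining and scanning imager measurement at 405 nm excitation.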
IL1B secr inh: qHTS for Inhibitors of Inflammasome Signaling: IL-1-beta AlphaLISA Primary Screen; THP-1 LPS/ATP IL-1B secretion, AlphaLISA, 16 h; active compounds read low; 360,000 compounds, 4.7% hits; AID 743279, 2014; activity change, % at 57.5 µM; in the data active = activity change below about -50%; inconclusive = mostly about -30% to -49%
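Secreted IL-1B measured by AlphaLISA bead assay after 16 h compound exposure of THP-1 cells; compounds (final up to 57.5 uM) added 1 h before LPS (250 ng/mL) and ATP (1.25 mM) stimulation; lower signal means less secretion.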
Gal4-VP16 FLuc: VP16 counterscreen qHTS for inhibitors of ROR gamma transcriptional activity. Drosophila S2 Gal4-VP16 UAS-luciferase, luminescence, 20 h. Potency, µM (highest dose often 53.6 µM), actives largely listed as inhibitors. 310,000 compounds, 3.5% hits. AID 2546, 2010;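 also: Gal4-VP16 expression switched on by copper sulfate through the metallothionein promoter; nearly all actives have a fitted effect of over 50% in size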
Hits are given with their value; [ ] = dose if it differs, or a comment. Sampled rows, rich in hits. Any-hit rate of the full collection: about 11%. Unless noted, calls follow the shape of the dose curve; as a rule, active = well fitted curve in the direction sought with a large enough effect; inconclusive = small, poorly fitted or top-dose-only effect, or another doubt; inactive = no such curve, though single readings can be large; an effect the other way counts as inactive or inconclusive.

For CC1(c2nnc(-c3ccncc3)o2)CC(c2ccc(Cl)cc2)=NO1 (configuration not stated) the results were MCF10A rerep 9.2µM, SW480 rerep inactive and IL1B secr inh inactive.
`O=C(Nc1ccccn1)c1ccc(Cl)c([N+](=O)[O-])c1` gave MCF10A rerep inconclusive, RORg inh inactive, SW480 rerep inactive, IL1B secr inh inactive and Gal4-VP16 FLuc inactive.
`Cc1cc2nc(C(C)(C)C)c(Cc3cccc(F)c3)n2c(C)c1Br` gave IL1B secr inh inactive.
`CCN1CCN(c2cc(C)c3cc(NC(=S)NCCN(C)C)ccc3n2)CC1` gave MCF10A rerep inactive, RORg inh inactive, SW480 rerep inactive, IL1B secr inh -51.8 and Gal4-VP16 FLuc inactive.
For O=C(NCc1ccco1)c1ccc(Cn2cc([N+](=O)[O-])cn2)o1 the results were MCF10A rerep inactive, RORg inh inactive, SW480 rerep inactive, IL1B secr inh inactive and Gal4-VP16 FLuc inactive.
Screening CC1CCC/C(=C\Nc2ccc(O)cc2)C1=O (configuration not stated) returned MCF10A rerep inactive, RORg inh inactive, SW480 rerep inactive, IL1B secr inh inconclusive and Gal4-VP16 FLuc inactive.
For Cc1onc(-c2c(F)cccc2Cl)c1C(=O)OCC(=O)c1c[nH]c2ccccc12 the results were MCF10A rerep inactive, RORg inh inconclusive, SW480 rerep inactive, IL1B secr inh -52 and Gal4-VP16 FLuc inconclusive.
`Cc1cc(C(=O)Nc2ccc(N3CCCC3)c(Cl)c2)ccc1[N+](=O)[O-]` gave MCF10A rerep inactive, RORg inh inconclusive, SW480 rerep inconclusive and Gal4-VP16 FLuc inactive.
CC(C)=C1CCC(C)CC1=NNC(N)=S (configuration not stated) was read as MCF10A rerep inactive, SW480 rerep inactive and IL1B secr inh inconclusive.
`Cc1[nH]n(-c2ccccc2)c(=O)c1N=Nc1ccccc1O` gave MCF10A rerep inactive, RORg inh 2µM, SW480 rerep inconclusive, IL1B secr inh inactive and Gal4-VP16 FLuc 4.47µM.
For Cc1ccc(COC(=O)Cc2coc3cc(O)ccc23)cc1 the results were MCF10A rerep inactive, RORg inh 5.62µM, SW480 rerep inactive, IL1B secr inh inactive and Gal4-VP16 FLuc 7.08µM.
Screening CCN(CC(=O)Nc1ccc(NC(C)=O)cc1)C(=O)c1ccc(COc2ccc(C(C)(C)C)cc2)cc1 returned MCF10A rerep inactive, SW480 rerep inactive and IL1B secr inh -51.
CCOC(=O)C1=C(C)N=C2SC(C(=O)OC)=CC(=O)N2C1c1ccc(OC)cc1 (configuration not stated) was read as MCF10A rerep inactive, RORg inh 1.78µM, SW480 rerep inactive, IL1B secr inh inactive and Gal4-VP16 FLuc inconclusive.
`COc1ccc(C2CC(c3ccccc3)=NN2C(=O)COC(=O)c2ccc(S(C)(=O)=O)cc2)cc1` (configuration not stated) gave MCF10A rerep inactive, SW480 rerep inactive and IL1B secr inh inactive.
Screening COc1ccc(C2C3C=CCC(c4cccc(-c5ccc(N(C)C)cc5)c4)C3C(=O)N2Cc2ccccc2)cc1Cl (configuration not stated) returned RORg inh inactive and Gal4-VP16 FLuc inactive.
CC(C)c1ccc(NC(=O)C(c2ccccc2)N(Cc2ccco2)C(=O)CC2NC(=O)NC2=O)cc1 (configuration not stated) was read as MCF10A rerep inactive, RORg inh inconclusive, SW480 rerep inactive, IL1B secr inh -56 and Gal4-VP16 FLuc inactive.
Cc1ccc(C2=NOC(=O)/C2=C\C=C\c2ccccc2)cc1 was read as MCF10A rerep 5.2µM, RORg inh 14µM, SW480 rerep inconclusive, IL1B secr inh -96 and Gal4-VP16 FLuc inconclusive.
`COc1ccc(OC)c(C2C=C(C34CC5CC(CC(C5)C3)C4)NC(=S)N2)c1` (configuration not stated) gave MCF10A rerep inactive, RORg inh 3.16µM, SW480 rerep inconclusive, IL1B secr inh inactive and Gal4-VP16 FLuc 3.16µM.
Screening CCCCOc1ccc(C(=O)N/C(=C\c2cccc([N+](=O)[O-])c2)C(=O)OCCC)cc1 returned MCF10A rerep inconclusive, RORg inh inactive, SW480 rerep inactive, IL1B secr inh inactive and Gal4-VP16 FLuc inactive.
`FC(F)(F)c1ccccc1-c1ccc2ncnc(N3CCOCC3)c2c1` gave RORg inh inactive and Gal4-VP16 FLuc inactive.
Screening COc1ccc(C)c2sc(N(CCN(C)C)C(=O)c3cccc(N4C(=O)CCC4=O)c3)nc12 returned MCF10A rerep inactive, SW480 rerep inactive and IL1B secr inh inactive.
`CCC(=O)Nc1ccc(-c2nc3ccccc3c(=O)o2)cc1` gave MCF10A rerep inactive, RORg inh inactive, SW480 rerep inactive, IL1B secr inh inactive and Gal4-VP16 FLuc 15.8µM.
For O=C(Nc1ccc2c(c1)OCO2)C1Cc2c(-c3ccc4c(c3)OCO4)ccnc2O1 (configuration not stated) the results were IL1B secr inh inactive.
CC(=O)c1cccc(OC(=O)C2=CC=CN3CCS(=O)(=O)N=C23)c1 was read as MCF10A rerep inactive, SW480 rerep inactive and IL1B secr inh inactive.
For Cc1cccc(-c2cnc(C(O)Cc3ccccc3)[nH]2)c1 (configuration not stated) the results were IL1B secr inh inactive.
c1ccc(-c2cn(-c3ccccc3)c3[n+]2CCCS3)cc1 was read as MCF10A rerep inactive, RORg inh inactive, SW480 rerep inactive, IL1B secr inh inactive and Gal4-VP16 FLuc inactive.
`CCOC(=O)NC(=O)CSc1nnnn1-c1ccc(C)cc1` gave MCF10A rerep inactive, RORg inh inactive, SW480 rerep inactive, IL1B secr inh inactive and Gal4-VP16 FLuc inactive.
Screening COc1ccccc1N(C)S(=O)(=O)c1ccc(C(=O)N2CCCC(C(F)(F)F)C2)cc1 (configuration not stated) returned MCF10A rerep inactive, SW480 rerep 4.6µM and IL1B secr inh inactive.
For O=c1cc(CSc2ccc(Cl)cc2)nc(-c2ccccn2)[nH]1 the results were MCF10A rerep inconclusive, RORg inh 3.98µM, SW480 rerep inactive, IL1B secr inh inactive and Gal4-VP16 FLuc 4.47µM.
O=C(Nc1ccc(F)c(Cl)c1)Nc1csc2ccccc12 was read as MCF10A rerep inconclusive, RORg inh inconclusive, SW480 rerep inactive, IL1B secr inh -69.6 and Gal4-VP16 FLuc inconclusive.
Screening COc1cc(C(=O)OCC(=O)N2CCCC2=O)cc(OC)c1C returned MCF10A rerep inactive, SW480 rerep inactive and IL1B secr inh inactive.
`CC(C)(C)NCC(O)COc1cccc2c1CC(O)C(O)C2` (configuration not stated) gave MCF10A rerep inactive, RORg inh inactive, SW480 rerep inactive, IL1B secr inh inactive and Gal4-VP16 FLuc inactive.
For CN(C)CCCn1c2c3ccccc3ccc2c2oc(=O)c3ccccc3c21 the results were MCF10A rerep 3.7µM, SW480 rerep 18µM and IL1B secr inh -100.
Cc1ccc(S(=O)(=O)N2CCN(C(=O)c3cccs3)CC2)c(C)c1 was read as MCF10A rerep inactive, RORg inh inactive, SW480 rerep 4.11µM, IL1B secr inh inactive and Gal4-VP16 FLuc inactive.
For COc1ccccc1N1CCN(CC(=O)Nc2cc(F)ccc2C)CC1 the results were MCF10A rerep inactive, RORg inh inactive, SW480 rerep inconclusive, IL1B secr inh inconclusive and Gal4-VP16 FLuc inactive.

Bioassay records as filed in PubChem.
